Hits are enriched below; roughly 31% of the tested compounds scored in any of these assays.
CYP2C19 act: activators of human cytochrome P450 2C19; P33261; recombinant CYP2C19, luciferin-H EGE luminescence; hits give high values; 0 = fully inhibited enzyme, 1 = untreated enzyme; activation factor at 5 µM; 96,000 tested, under 10 active; AID 1025;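 active means activation factor of at least 2 at 5 µM in the primary screen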;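 further: 0 = wells with 2.5 mM tranylcypromine and 1 = vehicle-only wells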
CYP2C9 act: activators of human CYP2C9 | P11712 | recombinant CYP2C9, luciferin-H conversion, luminescence; hits give high values; factor 1 = untreated enzyme, 0 = blocked | activation factor at 5 µM | hit rate 1.4% among 96,000 | AID 1024;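 active means activation factor of 2 or more for CYP2C9 at a 5 µM dose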;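 further: 0 = sulfaphenazole-blocked wells and 1 = vehicle-only wells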
Target sequence (P11712 whole entry, looked up): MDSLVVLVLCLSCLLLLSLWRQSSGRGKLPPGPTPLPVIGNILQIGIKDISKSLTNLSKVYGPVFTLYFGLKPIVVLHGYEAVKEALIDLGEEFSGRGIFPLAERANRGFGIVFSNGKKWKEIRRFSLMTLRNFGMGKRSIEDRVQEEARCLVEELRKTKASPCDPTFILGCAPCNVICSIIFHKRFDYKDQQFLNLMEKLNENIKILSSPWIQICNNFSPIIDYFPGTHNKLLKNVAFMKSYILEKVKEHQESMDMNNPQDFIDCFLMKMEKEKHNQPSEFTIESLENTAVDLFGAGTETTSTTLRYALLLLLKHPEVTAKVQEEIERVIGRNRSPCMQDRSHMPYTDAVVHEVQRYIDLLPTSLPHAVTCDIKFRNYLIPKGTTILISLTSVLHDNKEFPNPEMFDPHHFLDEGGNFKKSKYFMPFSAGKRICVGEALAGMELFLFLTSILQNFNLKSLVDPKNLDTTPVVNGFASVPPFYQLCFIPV
CYP2C9 inhib: inhibitors of human CYP2C9; CYP2C9 Supersomes, luciferin-H conversion, luminescence; hit rate 20% among 96,000; AID 777; P11712; inhibition, % at 5 µM;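 active means blocking of liver enzyme CYP2C9 beyond about 50% at 5 µM, limit read from the data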
CYP2C19 inhib: inhibitors of human CYP2C19; AID 778; CYP2C19 Supersomes, luciferin-H EGE luminescence, 30 min; hit rate 21% among 96,000; inhibition, % at 5 µM;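 active means CYP2C19 inhibition above a set limit at 5 µM in the primary screen, cut at about 50% in these data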;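 further: plate controls were negative control wells for no effect and 2.5 mM tranylcypromine positive control for full effect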
PLAP act: activators of human placental alkaline phosphatase; P05187; purified PLAP enzyme, luminescent substrate read-out; hits give high values; activation fold at 20 µM; hit rate 1.2% among 96,000; AID 696; in the data active means activation fold above about 2
Numbers without * were called inactive.

SMILES | CYP2C19 act | CYP2C9 act | CYP2C9 inhib | CYP2C19 inhib | PLAP act
O=C(CSc1nc2ccccc2c(=O)[nH]1)NCc1ccc(Cl)cc1 | 0.8 | 0.5 | 51* | 18 | 1
Cc1nc(C#N)c(NCc2ccc3c(c2)OCO3)o1 | 0.1 | 0.6 | 39 | 92* | 0.8
N#Cc1nc(-c2cccs2)oc1NCc1ccccc1Cl | 0.8 | 0.4 | 57* | 20 | 0.9
N#CCCN(C1CCCCC1)S(=O)(=O)CCOc1ccccc1 | 0.6 | 0.7 | 26 | 36 | 0.8
Cc1ccc(S(=O)(=O)N2CCC(C(=O)NCCc3ccccc3)CC2)cc1 | 0.9 | 1.2 | -18 | 6 | 0.8
Cc1csc(NC(=O)c2cccc(C)c2C)n1 | 1.1 | 1 | 0 | -9 | 1
O=C(Nc1nc(-c2ccc(S(=O)(=O)N3CCCCCC3)cc2)cs1)c1ccccc1 | 0.8 | 0.3 | 72* | 24 | 1.1
COc1ccccc1C(=O)Nc1ncc2c(n1)CC(c1ccco1)CC2=O (stereo not given) | 0.4 | 0.7 | 29 | 56* | 1.5
CCCC(=O)Nc1cccc(-c2nc3cc(C)c(C)cc3o2)c1 | 0.9 | 1.2 | -17 | 6 | 0.8
CC1(C)NC(=O)N(CC(O)COc2ccccc2-c2ccccc2)C1=O (stereo not given) | 0 | 0.1 | 87* | 99* | 1.6
CC(C)c1ccc(OCC(=O)Nc2cccc3c2CCCC3)cc1 | 0.9 | 1 | -3 | 8 | 1
O=C(NCCc1ccccc1)c1cnc2ccccn2c1=O | 0.5 | 0.8 | 21 | 55* | 0.9
COc1ccc2c(c1)Cc1sc(NC(=O)c3cccs3)nc1-2 | 0.3 | 0.2 | 85* | 70* | 1.2
COc1ccc(OC)c2c(C)cc(NCCN3CCOCC3)nc12 | 0.9 | 1.1 | -6 | 9 | 1.3
CN1CC(=O)Nc2ccc(F)cc2C1=O | 1 | 1.1 | -10 | 0 | 0.9
c1ccc(N2CCN(c3nc(NCc4ccco4)c4ccccc4n3)CC2)cc1 | 0 | 0.1 | 91* | 96* | 1.1
CC1(C)NC(=O)N(c2ccccc2Cl)C1(C)NO (stereo not given) | 0.8 | 0.9 | 8 | 24 | 1
Cc1cc(Cl)c(OCCN2C(=O)NC(C)(C)C2=O)c(Br)c1 | 0 | 0.9 | 14 | 98* | 1
Cc1ccc(NC(=O)C(=O)NCc2ccc(/C=C(/C#N)C(=O)NCc3cccnc3)o2)cc1 | 0.9 | 0.4 | 58* | 12 | 0.8
N#CCCn1nnc(-c2ccccc2F)n1 | 1 | 1.1 | -9 | -1 | 0.8
COC(=O)c1ccc(NC(=O)CN(C)S(=O)(=O)c2ccc(OC)c(C)c2)cc1 | 0.7 | 1.2 | -18 | 26 | 1.1
CC(=O)N(C)C1(c2nnnn2CCOC(=O)Nc2ccc(Cl)cc2)CCCCC1 | 0.1 | 0.5 | 48 | 93* | 0.8
Cn1c(SCC(=O)NC(C)(C)C)nnc1-c1ccc(C(C)(C)C)cc1 | 0.8 | 0.5 | 53* | 18 | 1.4
CC1C(=O)C(C)C(c2ccc3c(c2)OCO3)NC1c1ccc2c(c1)OCO2 (stereo not given) | 0 | 0.3 | 72* | 97* | 0.8
CCOC(=O)C1=C(C)NC2=C(C(=O)CCC2)C1c1ccsc1 (stereo not given) | 0.5 | 0.6 | 39 | 53* | 0.9
SMILES | CYP2C19 act | CYP2C9 act | CYP2C9 inhib | CYP2C19 inhib | PLAP act
CCOc1c2ccc(C(=O)NCc3ccc4c(c3)OCO4)cc2nn1CC | 0.8 | 0.8 | 24 | 20 | 1
COCCCNCCOc1cc(C(C)C)ccc1C | 0.9 | 1 | 0 | 10 | 1.2
COC(=O)CCc1nc2ccccc2[nH]c1=O | 0.8 | 1.1 | -6 | 22 | 0.9
CCNc1nc(N2CCCCC2)nc(-n2nnc(C(=O)OCC)c2C)n1 | 0.8 | 0.8 | 18 | 19 | 1.3
CCOC(=O)C1Cc2ccccc2C(=O)O1 (stereo not given) | 0.8 | 1 | 4 | 22 | 0.8
CC1=C(OC(=O)c2ccc(Br)cc2)C(C)(C)C(c2ccccc2)OC1=O (stereo not given) | 0 | 0 | 97* | 98* | 1.1
COc1ccccc1OCCSc1nnc(C)n1-c1ccccc1 | 0.2 | 1.4 | -42 | 77* | 1.5
COC(=O)COc1ccc(S(=O)(=O)N2CCN(c3ccc(F)cc3)CC2)cc1 | 0.8 | 0.5 | 46 | 24 | 1
COc1cccc(OCC(=O)N(Cc2nc(-c3ccc(Cl)cc3)no2)C(C)C)c1 | 0.1 | 0.1 | 87* | 88* | 1.4
O=C(CCS(=O)(=O)Cc1ccc(Cl)cc1)NCCCN1CCOCC1 | 0.5 | 1 | -3 | 45 | 0.9
O=C(CSc1nnc(Cc2cc(=O)[nH]c(=O)[nH]2)n1-c1ccccc1)NCC1CCCO1 (stereo not given) | 1.1 | 1 | -4 | -10 | 1
N#Cc1nc(COc2ccc(F)cc2)oc1N1CCN(Cc2ccccc2)CC1 | 0.3 | 0.1 | 93* | 73* | 1.2
Cc1ccnc(NC(=O)CSc2cc(=O)n(C)c3ccccc23)c1 | 2.3* | 3.1* | -209 | -127 | 1.2
CCn1nnc(C(=O)O)c1C(=O)O | 1.2 | 1.2 | -21 | -24 | 1
Cc1cccc(NC(=O)c2sc(NC(=O)c3ccco3)c(C#N)c2C)c1C | 0.8 | 0.9 | 13 | 21 | 1
CCC(=O)N(CCC(c1ccco1)c1ccccc1OC)Cc1cccs1 (stereo not given) | 0 | 0 | 96* | 96* | 1.7
CCCCC(=O)Nc1cc(NC(=O)CC)ccc1Cl | 0.9 | 0.9 | 6 | 7 | 1
CNCc1ccccc1OCC(=O)Nc1ccccc1OC | 0.4 | 1.4 | -36 | 64* | 0.8
CC(=O)/C=C1\SC(CC(=O)O)C(=O)N1c1ccccc1 (stereo not given) | 1 | 1 | 2 | -4 | 0.9
COc1ccc2c(CSc3nc4nc(C)cc(C)n4n3)cc(=O)oc2c1 | 0.3 | 0.2 | 85* | 72* | 1.4
CCOC(=O)CN1C(=O)CSc2ccccc21 | 0.9 | 1.1 | -5 | 9 | 0.9
CCOC(=O)CN1C(=O)C(C)(C)Oc2ccc(C(=O)Nc3ccccc3OC)cc21 | 0.2 | 0.7 | 32 | 82* | 1.8
CC(=O)Nc1nc(C)c(Oc2ccc(Cl)cc2Cl)c(=O)[nH]1 | 1 | 1.7 | -65 | 0 | 0.9
O=C1C2Sc3[nH]c(=O)sc3C(c3ccccc3)C2C(=O)N1c1ccc(Cl)cc1 (stereo not given) | 0.3 | 0.5 | 52* | 67* | 0.8
C=CCOn1c(=O)c(=O)n(OCc2ccccc2)c2ccccc21 | 0 | 1 | -4 | 97* | 0.9
O=C(CCNc1cc(Cl)cc(Cl)c1)c1ccco1 | 0.4 | 0.5 | 46 | 61* | 1
